# Measurements as given in article PMC7862700, “An all-to-all approach to the identification of sequence-specific readers for epigenetic DNA modifications on cytosine”.
# Key:
# Experiment in all cases: DAPPL (digital affinity profiling via proximity ligation, sequencing); 10 mM Tris-HCl pH 7.5, 50 mM NaCl, 1 mM DTT, 4% glycerol, room temperature, 30 min; GST-TFs on glutathione beads, 16-mer random dsDNA library, 0.1% formaldehyde crosslink after washing; high values mean tight binding
# Conditions in all cases: protein: recombinant; tags: N-terminal GST; dsDNA, one strand shown
# [1] = molecular target: T1, FLI1 (Homo sapiens, UniProt Q01543 1-452)
# T1 sequence: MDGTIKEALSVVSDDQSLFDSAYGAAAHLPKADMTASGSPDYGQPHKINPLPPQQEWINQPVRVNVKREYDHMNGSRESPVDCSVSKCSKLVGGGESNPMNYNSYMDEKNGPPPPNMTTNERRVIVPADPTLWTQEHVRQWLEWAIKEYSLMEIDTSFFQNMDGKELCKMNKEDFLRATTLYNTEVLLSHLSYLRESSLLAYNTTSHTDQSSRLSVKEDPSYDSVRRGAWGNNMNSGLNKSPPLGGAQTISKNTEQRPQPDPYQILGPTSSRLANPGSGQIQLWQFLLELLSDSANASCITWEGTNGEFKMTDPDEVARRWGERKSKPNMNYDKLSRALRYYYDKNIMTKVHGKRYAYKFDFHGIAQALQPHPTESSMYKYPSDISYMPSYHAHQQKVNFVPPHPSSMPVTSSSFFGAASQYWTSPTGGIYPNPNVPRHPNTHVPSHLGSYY
# Summary of the method: (§1)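 Yeast served to express human transcription factors as GST fusions, which were then captured on glutathione beads and labelled with DNA barcodes. Pooled with a tag-only sample, they were incubated with 200 nmole of a 16-mer random double-stranded DNA library for 30 min at room temperature in Tris/NaCl/DTT/glycerol buffer, washed, crosslinked with 0.1% formaldehyde, ligated by proximity, amplified by PCR and sequenced. Dividing each hexamer's read frequency for a factor by its frequency for the tag-only sample gives the binding signal.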
# [2] = molecular target: T2, ELK1 (Homo sapiens, UniProt P19419 1-428)
# T2 sequence: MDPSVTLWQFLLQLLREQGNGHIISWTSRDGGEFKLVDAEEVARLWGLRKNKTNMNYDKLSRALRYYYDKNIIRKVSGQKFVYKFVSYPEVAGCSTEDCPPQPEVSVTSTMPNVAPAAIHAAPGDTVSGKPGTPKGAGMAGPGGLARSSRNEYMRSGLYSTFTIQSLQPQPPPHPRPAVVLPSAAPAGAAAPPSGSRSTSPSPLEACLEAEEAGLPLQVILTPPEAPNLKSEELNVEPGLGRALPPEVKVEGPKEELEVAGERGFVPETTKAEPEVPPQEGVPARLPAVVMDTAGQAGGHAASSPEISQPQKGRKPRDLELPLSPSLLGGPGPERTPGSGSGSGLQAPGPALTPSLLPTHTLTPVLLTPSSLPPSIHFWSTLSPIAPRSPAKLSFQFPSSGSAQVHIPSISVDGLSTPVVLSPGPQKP
# Summary of the method: as §1
# [3] = molecular target: T3, GABPA (Homo sapiens, UniProt Q06546 1-454)
# T3 sequence: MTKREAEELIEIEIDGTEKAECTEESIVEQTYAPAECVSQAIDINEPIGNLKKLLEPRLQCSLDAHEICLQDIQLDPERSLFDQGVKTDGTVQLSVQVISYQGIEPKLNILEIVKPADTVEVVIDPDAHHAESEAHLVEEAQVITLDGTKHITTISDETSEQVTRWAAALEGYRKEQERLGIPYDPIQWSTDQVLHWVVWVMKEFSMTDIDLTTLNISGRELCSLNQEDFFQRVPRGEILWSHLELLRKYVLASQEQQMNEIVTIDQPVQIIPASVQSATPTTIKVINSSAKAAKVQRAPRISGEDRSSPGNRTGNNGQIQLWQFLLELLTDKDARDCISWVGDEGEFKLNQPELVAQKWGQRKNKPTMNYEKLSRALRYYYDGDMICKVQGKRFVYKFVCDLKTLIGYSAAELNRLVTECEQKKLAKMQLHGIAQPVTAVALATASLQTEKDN
# Summary of the method: as §1
# [4] = molecular target: T4, ERG (Homo sapiens, UniProt P11308 1-479)
# T4 sequence: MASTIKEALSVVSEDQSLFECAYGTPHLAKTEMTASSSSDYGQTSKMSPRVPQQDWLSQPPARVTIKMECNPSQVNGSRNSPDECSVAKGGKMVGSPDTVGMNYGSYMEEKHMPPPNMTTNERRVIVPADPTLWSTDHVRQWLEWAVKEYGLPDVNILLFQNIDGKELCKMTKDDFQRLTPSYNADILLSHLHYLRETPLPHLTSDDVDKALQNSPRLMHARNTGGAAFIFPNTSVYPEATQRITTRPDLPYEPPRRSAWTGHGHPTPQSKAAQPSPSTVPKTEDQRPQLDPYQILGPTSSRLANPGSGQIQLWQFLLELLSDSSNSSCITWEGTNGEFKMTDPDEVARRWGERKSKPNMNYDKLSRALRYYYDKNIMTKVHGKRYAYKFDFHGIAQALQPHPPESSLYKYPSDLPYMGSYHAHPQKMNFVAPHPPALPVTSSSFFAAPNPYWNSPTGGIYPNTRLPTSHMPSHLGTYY
# Summary of the method: as §1
# [5] = molecular target: ELF1 (Homo sapiens, UniProt P32519 1-619)
# Summary of the method: as §1
# [6] = molecular target: T5, EHF (Homo sapiens, UniProt Q9NZC4 1-300)
# T5 sequence: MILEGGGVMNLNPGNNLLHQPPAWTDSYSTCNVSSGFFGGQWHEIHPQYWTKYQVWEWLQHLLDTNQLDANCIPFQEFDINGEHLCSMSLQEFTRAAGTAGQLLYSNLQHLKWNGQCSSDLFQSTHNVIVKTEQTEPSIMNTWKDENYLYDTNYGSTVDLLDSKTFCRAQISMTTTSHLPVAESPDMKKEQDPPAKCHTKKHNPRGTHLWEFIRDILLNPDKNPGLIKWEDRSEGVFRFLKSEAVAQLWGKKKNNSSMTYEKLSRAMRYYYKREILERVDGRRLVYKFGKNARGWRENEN
# Summary of the method: as §1
# [7] = molecular target: SPI1 (Homo sapiens, UniProt P17947 1-270)
# Summary of the method: as §1
# [8] = molecular target: SPIB (Homo sapiens, UniProt Q01892 1-262)
# Summary of the method: as §1
# [9] = molecular target: T6, ELK3 (Homo sapiens, UniProt P41970 1-407)
# T6 sequence: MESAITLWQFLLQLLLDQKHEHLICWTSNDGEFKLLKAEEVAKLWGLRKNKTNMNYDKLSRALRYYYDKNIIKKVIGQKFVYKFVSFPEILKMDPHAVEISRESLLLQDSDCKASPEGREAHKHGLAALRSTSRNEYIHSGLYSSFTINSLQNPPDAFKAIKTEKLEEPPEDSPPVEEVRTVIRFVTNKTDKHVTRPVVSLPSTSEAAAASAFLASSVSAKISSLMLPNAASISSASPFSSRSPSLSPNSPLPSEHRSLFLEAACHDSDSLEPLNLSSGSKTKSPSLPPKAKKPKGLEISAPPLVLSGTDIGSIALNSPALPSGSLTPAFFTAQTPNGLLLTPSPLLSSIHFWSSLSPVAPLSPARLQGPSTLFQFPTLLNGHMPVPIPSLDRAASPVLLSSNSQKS
# Summary of the method: as §1
# ELF1, sequence (P32519 whole entry): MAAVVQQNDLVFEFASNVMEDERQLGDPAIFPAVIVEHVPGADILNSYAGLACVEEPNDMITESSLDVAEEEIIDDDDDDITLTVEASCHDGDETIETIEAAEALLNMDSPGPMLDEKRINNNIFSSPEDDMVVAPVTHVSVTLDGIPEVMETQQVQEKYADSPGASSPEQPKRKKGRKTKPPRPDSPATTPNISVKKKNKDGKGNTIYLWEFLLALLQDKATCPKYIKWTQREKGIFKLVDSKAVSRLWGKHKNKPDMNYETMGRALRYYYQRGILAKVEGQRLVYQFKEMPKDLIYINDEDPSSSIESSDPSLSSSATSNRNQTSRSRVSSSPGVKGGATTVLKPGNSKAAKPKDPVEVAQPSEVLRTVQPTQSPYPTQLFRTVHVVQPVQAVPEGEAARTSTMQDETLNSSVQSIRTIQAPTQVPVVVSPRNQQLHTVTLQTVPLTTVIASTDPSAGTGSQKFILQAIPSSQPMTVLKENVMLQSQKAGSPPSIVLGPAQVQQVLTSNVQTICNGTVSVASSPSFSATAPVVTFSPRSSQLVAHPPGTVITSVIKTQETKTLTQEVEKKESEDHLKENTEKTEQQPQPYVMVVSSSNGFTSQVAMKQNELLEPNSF
# SPIB, sequence (Q01892 whole entry): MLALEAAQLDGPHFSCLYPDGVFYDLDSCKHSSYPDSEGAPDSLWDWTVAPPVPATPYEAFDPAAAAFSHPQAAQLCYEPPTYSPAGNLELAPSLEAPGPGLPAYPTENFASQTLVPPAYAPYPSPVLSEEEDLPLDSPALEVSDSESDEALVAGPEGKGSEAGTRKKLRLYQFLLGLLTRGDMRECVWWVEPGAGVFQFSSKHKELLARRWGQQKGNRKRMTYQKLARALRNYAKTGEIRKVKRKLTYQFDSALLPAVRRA
sequence,measurement,setting,value
GCACCT,binding signal,[1],"1.07 fold enrichment (6-mer frequency, TF over GST control)"
same,binding signal,[2],"1.01 fold enrichment (6-mer frequency, TF over GST control)"
same,binding signal,[3],"1.12 fold enrichment (6-mer frequency, TF over GST control)"
same,binding signal,[4],"1.07 fold enrichment (6-mer frequency, TF over GST control)"
same,binding signal,[5],"1.16 fold enrichment (6-mer frequency, TF over GST control)"
same,binding signal,[6],"1.18 fold enrichment (6-mer frequency, TF over GST control)"
same,binding signal,[7],"1.05 fold enrichment (6-mer frequency, TF over GST control)"
same,binding signal,[8],"1.13 fold enrichment (6-mer frequency, TF over GST control)"
same,binding signal,[9],"1.05 fold enrichment (6-mer frequency, TF over GST control)"
